In all, about 290,000 compounds went through this assay and about 1,000 (0.34%) were called active. This is one part of a sample in which actives are shown more often than they occur. Values without a mark were called inactive. No stated cut-off is given here; in the data, active means inhibition above about 50% (passing the limit was not always enough); inconclusive means no clear call, values can overlap the other calls.
The compounds below were run against SUMO-conjugating enzyme UBC9 (Homo sapiens) (UniProt P63279) (assay: blockers of SAE1/SAE2–UBC9 SUMO transfer – biochemical, HTRF, uHTS, primary screen (AID 2006)). Conditions: HTRF SUMOylation assay, SAE1/SAE2 + UBC9, in vitro; at 35 µM; stronger effect = higher value.
Chain of SUMO-conjugating enzyme UBC9 (Homo sapiens) (P63279 whole entry, looked up): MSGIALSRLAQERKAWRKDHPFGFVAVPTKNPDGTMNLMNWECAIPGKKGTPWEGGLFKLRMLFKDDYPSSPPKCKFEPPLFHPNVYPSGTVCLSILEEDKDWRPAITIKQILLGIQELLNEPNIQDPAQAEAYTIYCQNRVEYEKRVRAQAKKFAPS

| Compound | inhibition |
| --- | --- |
| Cc1cccc(N2C(=O)NC(=O)/C(=C\c3cnn(-c4ccccc4)c3)C2=O)c1 | -3.4% |
| O=C1NC(=O)N(c2ccccc2)C(=O)/C1=C/c1ccc([N+](=O)[O-])s1 | 51.6% (active) |
| COc1cccc(N2C(=O)NC(=O)/C(=C\c3ccc([N+](=O)[O-])s3)C2=O)c1 | 41.7% |
| CC1CCC(N(C)C2CCN(C)CC2)CC1 (stereo not given) | 9.4% |
| CC(c1ccccc1)(c1ccccc1)c1ccncc1 | 4.4% |
